# Source: PubChem BioAssay (EPA / NIEHS)
# Activity calls are given as the source filed them. The calls were made as follows: active = hit-call score of the fitted dose curve at least 0.9, where 1 is the maximum; inactive = score below 0.9.
# Assays:
# Settings in all cases: mRNA level, 48 h; actives raise or lower the signal
# [1] = read-out: Tumor necrosis factor receptor superfamily member 6 (Homo sapiens) (UniProt P25445); test: LTEA_HepaRG_FAS: Life Technologies and Expression Analysis (LTEA) Assay for Fas cell surface death receptor (FAS) using HepaRG (AID 2283447)
# In short: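 FAS transcript level was measured by TaqMan qRT-PCR against three housekeeping genes after 48 h chemical exposure. Cells were HepaRG, 0.5% DMSO vehicle, with a top concentration of 100 uM and half-log dilutions over eight points, in duplicate.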
# [2] = read-out: Fatty acid synthase (Homo sapiens) (UniProt P49327); test: LTEA_HepaRG_FASN: Life Technologies and Expression Analysis (LTEA) Assay for Fatty Acid Synthase (FASN) using HepaRG (AID 2283448)
# In short: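 Differentiated human HepaRG cells were exposed for 48 h in serum-free induction medium to eight half-log concentrations up to 100 uM in 0.5% DMSO, in duplicate. FASN mRNA was quantified by TaqMan qRT-PCR, normalized to ACTB/GAPDH/POLR2A, and fitted bidirectionally against DMSO.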
# [3] = read-out: Cyclin D2 (CCND2), CCND2 (gene 894); test: LTEA_HepaRG_CCND2: Life Technologies and Expression Analysis (LTEA) Assay for Cyclin D2 (CCND2) using HepaRG (AID 2283449)
# In short: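 Read-out is CCND2 mRNA level measured by qRT-PCR in human HepaRG liver cells and normalised to three housekeeping genes. Chemicals were applied for 48 h at up to 100 uM, with gain or loss fitted relative to 0.5% DMSO.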
# [4] = read-out: Cyclin Dependent Kinase Inhibitor 1A (CDKN1A), CDKN1A (gene 1026); test: LTEA_HepaRG_CDKN1A: Life Technologies and Expression Analysis (LTEA) Assay for Cyclin Dependent Kinase Inhibitor 1A (CDKN1A) using HepaRG (AID 2283450)
# In short: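 Differentiated HepaRG cells in serum-free induction medium, exposed 48 h in duplicate to eight half-log concentrations up to 100 uM in 0.5% DMSO. mRNA measured by TaqMan qRT-PCR, normalized to ACTB, GAPDH, POLR2A; bidirectional fit versus DMSO.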
# [5] = read-out: Cyclin D1 (CCND1), CCND1 (gene 595); test: LTEA_HepaRG_CCND1: Life Technologies and Expression Analysis (LTEA) Assay for Cyclin D1 (CCND1) using HepaRG (AID 2283451)
# In short: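 Differentiated HepaRG cells exposed 48 h in serum-free induction medium to eight half-log concentrations from 100 uM top, 0.5% DMSO, duplicates. CCND1 mRNA measured by Fluidigm TaqMan qRT-PCR, normalised to ACTB, GAPDH, POLR2A; bidirectional fit.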
# [6] = read-out: catalase (CAT), CAT (gene 847); test: LTEA_HepaRG_CAT: Life Technologies and Expression Analysis (LTEA) Assay for catalase (CAT) using HepaRG (AID 2283452)
# In short: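 Expression of CAT was quantified by TaqMan qRT-PCR with ACTB/GAPDH/POLR2A normalization after 48 h chemical exposure of HepaRG. Eight-point half-log series, top 100 uM, in 0.5% DMSO; gain or loss fitted against vehicle.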
# [7] = read-out: flavin-containing dimethylaniline monooxygenases 3 (FMO3), FMO3 (gene 2328); test: LTEA_HepaRG_FMO3: Life Technologies and Expression Analysis (LTEA) Assay for flavin-containing dimethylaniline monooxygenases 3 (FMO3) using HepaRG (AID 2283453)
# In short: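 HepaRG, 48 h exposure, 8-pt half-log series from 100 uM, 0.5% DMSO vehicle, duplicates; FMO3 transcript by Fluidigm TaqMan qRT-PCR, housekeeping-normalized; gain/loss fit vs DMSO.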
# [8] = read-out: Cytochrome P450 (CYP1A1), CYP1A1 (gene 1543); test: LTEA_HepaRG_CYP1A1: Life Technologies and Expression Analysis (LTEA) Assay for Cytochrome P450 (CYP1A1) using HepaRG (AID 2283454)
# In short: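 Differentiated human HepaRG cells, after 48 h plating, exposed in duplicate for 48 h in serum-free induction medium to 8 half-log concentrations up to 100 uM in 0.5% DMSO. CYP1A1 mRNA by qRT-PCR, normalized to ACTB/GAPDH/POLR2A; bidirectional fit versus DMSO.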
# [9] = read-out: CFLAR gene, CFLAR (gene 8837); test: LTEA_HepaRG_CFLAR: Life Technologies and Expression Analysis (LTEA) Assay for CFLAR gene using HepaRG (AID 2283455)
# In short: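 HepaRG, 48 h exposure, 8-pt conc-response (100 uM top, half-log), 0.5% DMSO vehicle, duplicates. CFLAR expression by qRT-PCR; ACTB/GAPDH/POLR2A normalization; gain or loss fit vs DMSO baseline.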
# [10] = read-out: Forkhead box O1 (FOXO1), FOXO1 (gene 2308); test: LTEA_HepaRG_FOXO1: Life Technologies and Expression Analysis (LTEA) Assay for Forkhead box O1 (FOXO1) using HepaRG (AID 2283456)
# In short: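 Readout is FOXO1 transcript level by multiplexed qRT-PCR against three housekeeping genes, curve-fitted in both directions relative to 0.5% DMSO vehicle. Human HepaRG cultures received chemicals for 48 h, up to 100 uM in half-log steps.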
# [11] = read-out: Forkhead box O3 (FOXO3), FOXO3 (gene 2309); test: LTEA_HepaRG_FOXO3: Life Technologies and Expression Analysis (LTEA) Assay for Forkhead box O3 (FOXO3) using HepaRG (AID 2283459)
# In short: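 HepaRG, 48 h post-dose; 8 conc., half-log from 100 uM, 0.5% DMSO, duplicates; serum-free induction medium. Readout: FOXO3 mRNA, TaqMan qRT-PCR, housekeeping-normalized. Bidirectional curve fit vs DMSO baseline.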
# [12] = read-out: ABC Transporter (ABCB1), ABCB1 (gene 5243); test: LTEA_HepaRG_ABCB1: Life Technologies and Expression Analysis (LTEA) Assay for ABC Transporter (ABCB1) using HepaRG (AID 2283460)
# In short: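 Expression of ABCB1 was quantified by qRT-PCR against three housekeeping genes after human HepaRG cultures received test chemicals for 48 hours. Concentrations spanned eight half-log steps topping at 100 uM in 0.5% DMSO; gain or loss of signal was fitted relative to vehicle.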
# [13] = read-out: growth arrest and DNA damage 45 (GADD45B), GADD45B (gene 4616); test: LTEA_HepaRG_GADD45B: Life Technologies and Expression Analysis (LTEA) Assay for growth arrest and DNA damage 45 (GADD45B) using HepaRG (AID 2283461)
# In short: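 Differentiated human HepaRG cells in serum-free induction medium exposed 48 h in duplicate to eight concentrations, top 100 uM, half-log steps, 0.5% DMSO. GADD45B mRNA by TaqMan qRT-PCR, normalized to ACTB, GAPDH, POLR2A; bidirectional fit versus DMSO.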
# [14] = read-out: ABC Transporter (ABCC3), ABCC3 (gene 8714); test: LTEA_HepaRG_ABCC3: Life Technologies and Expression Analysis (LTEA) Assay for ABC Transporter (ABCC3) using HepaRG (AID 2283462)
# In short: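 Differentiated human HepaRG cells exposed 48 h in serum-free induction medium, 0.5% DMSO vehicle, 8-point half-log series to 100 uM in duplicate. ABCC3 mRNA by qRT-PCR, normalised to ACTB, GAPDH, POLR2A; bidirectional fit vs DMSO.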
# [15] = read-out: ABC Transporter (ABCB11), ABCB11 (gene 8647); test: LTEA_HepaRG_ABCB11: Life Technologies and Expression Analysis (LTEA) Assay for ABC Transporter (ABCB11) using HepaRG (AID 2283463)
# In short: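 ABCB11 transcript levels are read by Fluidigm TaqMan qRT-PCR after 48 h chemical treatment of human HepaRG cells. Concentrations span 100 uM downward in half-log steps with 0.5% DMSO; gain or loss is fitted against DMSO controls.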
# [16] = read-out: ABC Transporter (ABCC2), ABCC2 (gene 1244); test: LTEA_HepaRG_ABCC2: Life Technologies and Expression Analysis (LTEA) Assay for ABC Transporter (ABCC2) using HepaRG (AID 2283464)
# In short: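 Differentiated HepaRG cells in serum-free induction medium exposed 48 h to eight half-log concentrations up to 100 uM, 0.5% DMSO, in duplicate. ABCC2 mRNA measured by qRT-PCR (TaqMan, Fluidigm), normalized to ACTB, GAPDH and POLR2A. Fitted in both directions against DMSO.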
# [17] = read-out: Broad substrate specificity ATP-binding cassette transporter ABCG2 (Homo sapiens) (UniProt Q9UNQ0); test: LTEA_HepaRG_ABCG2: Life Technologies and Expression Analysis (LTEA) Assay for ABC Transporter (ABCG2) using HepaRG (AID 2283465)
# In short: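 Read-out is ABCG2 mRNA induction or loss quantified by qRT-PCR after 48 h chemical treatment of human HepaRG cells, normalized to three housekeeping genes. Concentrations reached 100 uM top in half-log steps; fitting was bidirectional against 0.5% DMSO.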
# [18] = read-out: growth arrest and DNA damage 45 (GADD45A), GADD45A (gene 1647); test: LTEA_HepaRG_GADD45A: Life Technologies and Expression Analysis (LTEA) Assay for growth arrest and DNA damage 45 (GADD45A) using HepaRG (AID 2283458)
# In short: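 Differentiated HepaRG cells were exposed in duplicate for 48 h in serum-free induction medium to 8-point half-log concentrations up to 100 uM in 0.5% DMSO. GADD45A mRNA was measured by TaqMan qRT-PCR, normalized to ACTB, GAPDH and POLR2A, with bidirectional fitting versus DMSO.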
# Sequence of Fatty acid synthase (Homo sapiens) (P49327 whole entry, looked up): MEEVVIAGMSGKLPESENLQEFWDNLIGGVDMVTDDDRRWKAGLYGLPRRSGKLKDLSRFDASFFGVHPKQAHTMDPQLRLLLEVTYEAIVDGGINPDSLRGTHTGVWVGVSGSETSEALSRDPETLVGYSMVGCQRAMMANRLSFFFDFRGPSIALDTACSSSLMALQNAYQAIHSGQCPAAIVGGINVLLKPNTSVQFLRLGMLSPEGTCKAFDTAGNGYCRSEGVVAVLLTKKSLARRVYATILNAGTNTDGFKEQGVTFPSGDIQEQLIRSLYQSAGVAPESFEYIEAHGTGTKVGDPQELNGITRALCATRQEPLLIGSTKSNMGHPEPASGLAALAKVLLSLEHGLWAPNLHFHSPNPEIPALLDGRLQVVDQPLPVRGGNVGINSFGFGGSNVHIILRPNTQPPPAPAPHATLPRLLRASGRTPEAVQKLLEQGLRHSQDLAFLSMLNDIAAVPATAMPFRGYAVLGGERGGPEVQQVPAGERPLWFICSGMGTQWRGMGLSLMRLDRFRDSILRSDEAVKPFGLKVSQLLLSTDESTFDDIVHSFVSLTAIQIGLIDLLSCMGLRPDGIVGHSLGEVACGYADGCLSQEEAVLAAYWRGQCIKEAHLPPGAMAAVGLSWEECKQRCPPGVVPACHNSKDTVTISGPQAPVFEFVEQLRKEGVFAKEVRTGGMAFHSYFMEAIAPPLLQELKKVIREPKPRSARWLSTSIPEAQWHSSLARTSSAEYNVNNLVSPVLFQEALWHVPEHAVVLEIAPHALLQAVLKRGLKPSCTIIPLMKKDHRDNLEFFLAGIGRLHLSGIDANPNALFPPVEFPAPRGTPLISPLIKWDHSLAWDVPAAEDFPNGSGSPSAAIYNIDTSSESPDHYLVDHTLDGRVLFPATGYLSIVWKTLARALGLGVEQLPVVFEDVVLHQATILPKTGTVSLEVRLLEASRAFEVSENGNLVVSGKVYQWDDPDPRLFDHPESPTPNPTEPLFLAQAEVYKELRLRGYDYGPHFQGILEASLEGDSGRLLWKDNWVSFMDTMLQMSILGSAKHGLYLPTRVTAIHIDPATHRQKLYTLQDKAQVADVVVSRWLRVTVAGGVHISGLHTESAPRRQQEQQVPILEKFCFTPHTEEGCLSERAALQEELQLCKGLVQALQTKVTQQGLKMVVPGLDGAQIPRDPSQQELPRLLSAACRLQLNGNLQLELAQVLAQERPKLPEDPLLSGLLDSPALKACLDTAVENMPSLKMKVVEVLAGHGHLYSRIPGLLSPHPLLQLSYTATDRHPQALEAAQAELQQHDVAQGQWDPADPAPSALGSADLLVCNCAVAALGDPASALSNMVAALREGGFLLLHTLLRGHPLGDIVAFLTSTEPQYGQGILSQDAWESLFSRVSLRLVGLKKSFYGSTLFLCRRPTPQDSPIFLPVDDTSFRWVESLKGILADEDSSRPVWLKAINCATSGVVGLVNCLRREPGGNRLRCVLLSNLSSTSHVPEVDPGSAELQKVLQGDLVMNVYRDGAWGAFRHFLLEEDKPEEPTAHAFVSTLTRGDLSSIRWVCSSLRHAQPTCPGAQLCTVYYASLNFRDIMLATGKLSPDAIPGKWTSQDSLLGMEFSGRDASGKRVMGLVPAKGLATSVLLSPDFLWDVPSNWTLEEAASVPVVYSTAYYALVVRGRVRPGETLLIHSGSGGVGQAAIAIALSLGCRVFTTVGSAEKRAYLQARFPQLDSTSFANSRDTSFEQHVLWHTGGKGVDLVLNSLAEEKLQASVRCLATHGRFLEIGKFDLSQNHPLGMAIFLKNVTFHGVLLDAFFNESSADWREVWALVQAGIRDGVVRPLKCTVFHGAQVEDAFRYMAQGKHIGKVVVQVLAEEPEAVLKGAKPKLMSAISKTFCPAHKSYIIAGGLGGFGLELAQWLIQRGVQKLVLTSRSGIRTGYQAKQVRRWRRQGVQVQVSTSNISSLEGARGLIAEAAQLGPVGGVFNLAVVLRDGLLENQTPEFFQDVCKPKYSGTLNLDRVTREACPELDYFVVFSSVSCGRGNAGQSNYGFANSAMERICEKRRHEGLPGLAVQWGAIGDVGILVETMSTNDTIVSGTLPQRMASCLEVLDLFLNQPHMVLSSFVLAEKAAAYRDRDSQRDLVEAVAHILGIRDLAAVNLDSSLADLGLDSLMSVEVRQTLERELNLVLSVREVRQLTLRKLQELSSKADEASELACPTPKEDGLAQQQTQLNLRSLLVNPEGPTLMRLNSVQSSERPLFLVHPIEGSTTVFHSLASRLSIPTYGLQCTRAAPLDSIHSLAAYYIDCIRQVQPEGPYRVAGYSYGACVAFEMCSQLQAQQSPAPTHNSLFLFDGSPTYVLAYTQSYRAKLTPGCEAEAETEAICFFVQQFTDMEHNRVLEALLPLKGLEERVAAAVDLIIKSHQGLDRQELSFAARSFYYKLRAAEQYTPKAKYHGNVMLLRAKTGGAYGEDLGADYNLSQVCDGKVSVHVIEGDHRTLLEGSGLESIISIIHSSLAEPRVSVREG
# Sequence of Broad substrate specificity ATP-binding cassette transporter ABCG2 (Homo sapiens) (Q9UNQ0 whole entry, looked up): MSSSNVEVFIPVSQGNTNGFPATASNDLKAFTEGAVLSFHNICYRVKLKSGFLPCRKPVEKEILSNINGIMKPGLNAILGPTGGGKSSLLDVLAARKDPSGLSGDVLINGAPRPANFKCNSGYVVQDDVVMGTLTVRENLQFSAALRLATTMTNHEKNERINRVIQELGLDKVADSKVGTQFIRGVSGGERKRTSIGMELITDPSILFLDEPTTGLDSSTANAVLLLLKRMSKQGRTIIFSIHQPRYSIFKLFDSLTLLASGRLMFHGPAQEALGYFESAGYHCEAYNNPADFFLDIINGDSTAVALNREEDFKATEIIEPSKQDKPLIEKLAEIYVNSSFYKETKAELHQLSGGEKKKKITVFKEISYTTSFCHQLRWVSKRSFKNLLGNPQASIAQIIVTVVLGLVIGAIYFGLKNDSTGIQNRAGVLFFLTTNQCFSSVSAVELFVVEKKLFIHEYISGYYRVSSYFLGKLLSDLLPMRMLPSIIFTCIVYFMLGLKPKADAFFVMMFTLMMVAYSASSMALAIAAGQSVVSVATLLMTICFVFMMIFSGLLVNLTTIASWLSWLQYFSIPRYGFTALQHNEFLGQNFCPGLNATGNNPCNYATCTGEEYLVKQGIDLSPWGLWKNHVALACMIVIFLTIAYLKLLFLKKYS
smiles,measurement,setting,value
N#CC(Br)Br,outcome,[1],inactive
same,outcome,[2],inactive
same,outcome,[3],inactive
same,outcome,[4],inactive
same,outcome,[5],inactive
same,outcome,[6],inactive
same,outcome,[7],inactive
same,outcome,[8],inactive
same,outcome,[9],inactive
same,outcome,[10],inactive
same,outcome,[11],inactive
same,outcome,[12],inactive
same,outcome,[13],inactive
same,outcome,[14],inactive
same,outcome,[15],inactive
same,outcome,[16],inactive
same,outcome,[17],inactive
Oc1ccccc1Cl,outcome,[1],inactive
same,outcome,[2],inactive
same,outcome,[3],inactive
same,outcome,[4],inactive
same,outcome,[5],inactive
same,outcome,[6],inactive
same,outcome,[7],inactive
same,outcome,[8],inactive
same,outcome,[9],inactive
same,outcome,[10],inactive
same,outcome,[11],inactive
same,outcome,[12],inactive
same,outcome,[13],inactive
same,outcome,[14],inactive
same,outcome,[16],inactive
same,outcome,[17],inactive
CC(C)(OOC(C)(C)c1ccccc1)c1ccccc1,outcome,[1],inactive
same,outcome,[2],inactive
same,outcome,[4],inactive
same,outcome,[5],inactive
same,outcome,[6],inactive
same,outcome,[7],inactive
same,AC50,[8],50 µM (active)
same,outcome,[9],inactive
same,outcome,[10],inactive
same,outcome,[18],inactive
same,outcome,[11],inactive
same,outcome,[12],inactive
same,AC50,[13],50 µM (active)
same,outcome,[14],inactive
same,AC50,[16],50 µM (active)
same,outcome,[17],inactive
Nc1cc(Cl)cc(C(=O)O)c1Cl,outcome,[1],inactive
same,outcome,[2],inactive
same,outcome,[3],inactive
same,outcome,[4],inactive
same,outcome,[5],inactive
same,outcome,[6],inactive
same,outcome,[7],inactive
same,AC50,[8],63.4 µM (active)
same,outcome,[9],inactive
same,outcome,[10],inactive
same,outcome,[11],inactive
same,outcome,[12],inactive
same,outcome,[13],inactive
same,outcome,[14],inactive
same,outcome,[16],inactive
same,outcome,[17],inactive
CCCCC(CC)COC(=O)c1ccc(C(=O)OCC(CC)CCCC)c(C(=O)OCC(CC)CCCC)c1 (stereo not drawn),outcome,[1],inactive
same,outcome,[2],inactive
same,outcome,[4],inactive
same,outcome,[5],inactive
same,outcome,[6],inactive
same,outcome,[7],inactive
same,AC50,[8],50 µM (active)
same,outcome,[9],inactive
same,outcome,[10],inactive
same,outcome,[18],inactive
same,outcome,[11],inactive
same,outcome,[12],inactive
same,outcome,[13],inactive
same,outcome,[14],inactive
same,outcome,[16],inactive
same,outcome,[17],inactive
C=CCc1ccc2c(c1)OCO2,outcome,[1],inactive
same,outcome,[2],inactive
same,outcome,[3],inactive
same,outcome,[4],inactive
same,outcome,[5],inactive
same,outcome,[6],inactive
same,outcome,[7],inactive
same,AC50,[8],50 µM (active)
same,outcome,[9],inactive
same,outcome,[10],inactive
same,outcome,[11],inactive
same,outcome,[12],inactive
same,outcome,[13],inactive
same,outcome,[14],inactive
same,outcome,[15],inactive
same,outcome,[16],inactive
same,outcome,[17],inactive
CN(C)C(=O)Nc1ccc(Cl)cc1,outcome,[1],inactive
same,outcome,[2],inactive
same,outcome,[4],inactive
same,outcome,[5],inactive
same,outcome,[6],inactive
same,outcome,[7],inactive
same,AC50,[8],38 µM (active)
same,outcome,[9],inactive
same,outcome,[10],inactive
same,outcome,[11],inactive
same,outcome,[12],inactive
same,outcome,[13],inactive
same,outcome,[14],inactive
same,outcome,[16],inactive
same,outcome,[17],inactive
